# Assay results published in PubChem BioAssay (Tox21).
# A number with no mark means an inactive call. Inconclusive results are not listed. Entries that show only a call come without a potency. Activity calls are given as the source filed them. Unless noted, calls come from the whole dose curve.
# Key:
# [1] = Nuclear factor erythroid 2-related factor 2/antioxidant responsive element (Nrf2/ARE) small molecule agonists: qHTS cell viability counter screen in human keratinocytes (AID 1919968; active = well fitted curve in the direction sought with a large enough effect in the repeat runs; an effect the other way counts as inactive or inconclusive; note: nearly all actives have a fitted effect of over 55% in size; note: potency is the fitted concentration of half-maximal effect)
# Outline: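 Measured as CellTiter-Fluor fluorescence, this readout tracks cytotoxicity in the same wells as the ARE-luciferase screen. HaCaT reporter cells (1,500/well) received compounds after a 5 h pre-incubation and were exposed for 23 h.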
# [2] = Nuclear factor erythroid 2-related factor 2/antioxidant responsive element (Nrf2/ARE) small molecule agonists: luciferase reporter gene qHTS assay in human keratinocytes (AID 1919969); note: nearly all actives have a fitted effect of over 35% in size
# [3] = target: Gonadotropin-releasing hormone receptor (Homo sapiens) (UniProt P30968); experiment: Human gonadotropin-releasing hormone receptor (GnRHR) small molecule agonists, calcium flux assay in GnRHR-HEK293 cells (AID 1920063); note: nearly all actives have a fitted effect of over 35% in size
# Outline: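 Fluorescence kinetics (480 nm excitation, 540 nm emission; 3 min, 1 s steps) report calcium mobilisation in human GnRHR-HEK293 cells in agonist mode. Dye incubation: 1 h, 37 C.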
# [4] = target: KiSS-1 receptor (Homo sapiens) (UniProt Q969F8); experiment: Human kisspeptin (KISS1R) small molecule agonists, calcium flux assay in KISS1R-HEK293 cells (AID 1920064; active = well fitted curve in the direction sought with a large enough effect in the repeat runs; an effect the other way counts as inactive or inconclusive)
# Outline: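 Measures KISS1R agonism through calcium-sensitive dye fluorescence in stably transfected HEK293 cells, read for 3 min after pin-tool compound delivery; 15-point titrations in triplicate.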
# [5] = G protein-coupled receptor (GPCR) small molecule agonists, calcium flux assay: HEK293 wild type cell line counter screen (AID 1920065)
# Outline: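 Readout: fluorescence at 480 nm excitation/540 nm emission, sampled at 1 s intervals for 3 min. Cells had been cultured 18 h, then dye-loaded 1 h at 37 C before compound or ATP addition.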
# [6] = p53 small molecule agonists, cell-based qHTS assay with human liver microsomes (AID 1963577);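 note: p53 response element beta-lactamase reporter cells with liver microsomes plus NADPH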
# Outline: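 HLM-supplemented p53RE-bla reporter assay: 16 h compound exposure at 37 C, microsomes and NADPH each 0.5 mg/mL final, read by fluorescence intensity.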
# [7] = p53 small molecule agonists, cell-based qHTS assay with rat liver microsomes (AID 1963578)
# Outline: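 Quantitative HTS of the Tox21 10K library: p53RE-bla cells, rat liver microsomes plus NADPH at 0.5 mg/mL final each, 16 h at 37 C, beta-lactamase fluorescence detection.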
# [8] = p53 small molecule agonists, cell-based qHTS assay with human liver microsomes: qHTS cell viability counter screen (AID 1963579); note: nearly all actives have a fitted effect of over 45% in size
# Outline: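 Viability of p53RE-bla cells is measured as CellTiter-Glo luminescence following a 16 h, 37 C incubation with compound, liver microsomes from human donors and NADPH.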
# [9] = p53 small molecule agonists, cell-based qHTS assay with rat liver microsomes: qHTS cell viability counter screen (AID 1963580); note: nearly all actives have a fitted effect of over 45% in size
# Outline: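 Viability is assessed in parallel with the p53 reporter read: HCT-116 p53RE-bla cells receive compounds plus rat microsomes and NADPH (0.5 mg/mL final apiece), incubate 16 h at 37 C, and then CellTiter-Glo luminescence is recorded.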
# [10] = p53 small molecule agonists, cell-based qHTS assay: qHTS cell viability counter screen (AID 1963581); note: nearly all actives have a fitted effect of over 45% in size
# Outline: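 In the same plates used for the p53 bla reporter, HCT-116 cells given compounds for 16 h at 37 C received CellTiter-Glo; luminescence was recorded 30 min later at room temperature.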
# [11] = target: 5-hydroxytryptamine receptor 2A (Homo sapiens) (UniProt P28223); experiment: 5-hydroxytryptamine receptor 2A (HTR2A) small molecule antagonists, cell-based qHTS assay (AID 1963586); note: nearly all actives have a fitted effect of over 45% in size; note: potency is the fitted concentration of half-maximal effect
# Outline: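 Antagonist-mode intracellular calcium assay: DOI (4 nM) added after 5 min compound pre-incubation at room temperature to dye-loaded HTR2A-CHO cells. Fluorescence followed for 3 min, sampled every second.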
# [12] = target: 5-hydroxytryptamine receptor 2A (Homo sapiens) (UniProt P28223); experiment: 5-hydroxytryptamine receptor 2A (HTR2A) small molecule agonists, cell-based qHTS assay (AID 1963587); note: nearly all actives have a fitted effect of over 30% in size; note: potency is the fitted concentration of half-maximal effect
# Outline: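 CHO cells stably expressing human HTR2A, plated 18 h, loaded with calcium dye 1 h at 37 C. Agonist mode: compounds added and intracellular calcium fluorescence recorded kinetically for 2 min at 1 sec intervals.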
# [13] = target: Muscarinic acetylcholine receptor M1 (Homo sapiens) (UniProt P11229); experiment: Cholinergic receptor muscarinic 1 (CHRM1) small molecule antagonists, cell-based qHTS assay (AID 1963588); note: nearly all actives have a fitted effect of over 40% in size
# Outline: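 CHRM1-CHO calcium-flux assay, antagonist mode. Cells were seeded 18 h, dye-loaded 1 h at 37 C and given compound for 5 min at RT, then acetylcholine was added at 50nM. FDSS fluorescence was read 3 min; 15 concentrations, three runs.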
# [14] = target: Muscarinic acetylcholine receptor M1 (Homo sapiens) (UniProt P11229); experiment: Cholinergic receptor muscarinic 1 (CHRM1) small molecule agonists, cell-based qHTS assay (AID 1963589); note: nearly all actives have a fitted effect of over 35% in size
# Outline: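 Each compound was tested at 15 concentrations across three independent runs on dye-loaded CHO cells stably expressing human CHRM1, reading intracellular calcium fluorescence kinetically at 1 sec intervals.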
# [15] = cAMP Responsive Elements (CRE) small molecule agonists, cell-based qHTS assay (AID 1963590)
# Outline: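 Cell line: CRE-bla HEK 293T; medium DMEM/10% dialyzed FBS/0.1 mM NEAA/1 mM pyruvate/25 mM HEPES; 3 h compound exposure; beta-lactamase FRET readout after 2 h substrate loading at RT.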
# [16] = cAMP Responsive Elements (CRE) small molecule antagonists, cell-based qHTS assay (AID 1963591; active = well fitted inhibition curve with a large enough effect in the signal ratio in the repeat runs, not every such curve was filed as active; the % refers to the signal ratio)
# Outline: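 Inhibition of NKH477-driven (0.25 uM final) CRE-beta-lactamase signal in HEK293T cells, 3 h compound exposure at 37 °C, detected by FRET substrate fluorescence.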
# [17] = target: Beta-2 adrenergic receptor (Homo sapiens) (UniProt P07550); experiment: Adrenergic beta2 receptor (ADRB2) small molecule antagonists, cell-based qHTS assay (AID 1963592); note: nearly all actives have a fitted effect of over 50% in size; note: potency is the fitted concentration of half-maximal effect
# Outline: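 Cells (CHO, stable ADRB2 overexpression) incubated 18-20hr at 37C; compounds added from DMSO; agonist mix (1nM isoproterenol, 100uM IBMX, 25uM Ro-20-1724) added; 0.5hr RT; d2-cAMP and anti-cAMP-cryptate added; 1hr RT; 665/615 nm read.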
# [18] = target: D(2) dopamine receptor (Homo sapiens) (UniProt P14416); experiment: Dopamine D2 receptor (DRD2) small molecule agonists, cell-based qHTS assay (AID 1963594); note: nearly all actives have a fitted effect of over 35% in size
# Outline: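 HEK293 cells stably expressing human DRD2, pre-treated with PDE inhibitor Ro20-1724 (0.1 mM final) and compound 10 min at room temperature, then stimulated with NKH477 (200nM […]) for 30 min. cAMP read by HTRF (665/620 nm).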
# [19] = target: D(2) dopamine receptor (Homo sapiens) (UniProt P14416); experiment: Dopamine D2 receptor (DRD2) small molecule antagonists, cell-based qHTS assay (AID 1963595; active = well fitted inhibition curve with a large enough effect in the signal ratio in the repeat runs, with a control signal flat; the % refers to the signal ratio; note: potency is the fitted concentration of half-maximal effect)
# Outline: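 Cells were plated and grown for 24 h at 37 °C. Ro20-1724 (0.1 mM final) went in first, then compound for 10 min. NKH477 (200 nM) with quinpirole (12 nM) followed for 30 min at RT, then HTRF detection reagents for 1 h.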
# [20] = p53 small molecule agonists, cell-based qHTS assay (AID 1963582; active = well fitted activation curve with a large enough effect in the signal ratio in the repeat runs, not every such curve was filed as active; the % refers to the signal ratio)
# Outline: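 Compounds are pin-transferred in DMSO onto p53RE-bla cells and incubated 16 h at 37 C. The B/G FRET beta-lactamase substrate is then applied for 2 h at RT and fluorescence recorded.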
# Sequence of D(2) dopamine receptor (Homo sapiens) (P14416 whole entry, looked up): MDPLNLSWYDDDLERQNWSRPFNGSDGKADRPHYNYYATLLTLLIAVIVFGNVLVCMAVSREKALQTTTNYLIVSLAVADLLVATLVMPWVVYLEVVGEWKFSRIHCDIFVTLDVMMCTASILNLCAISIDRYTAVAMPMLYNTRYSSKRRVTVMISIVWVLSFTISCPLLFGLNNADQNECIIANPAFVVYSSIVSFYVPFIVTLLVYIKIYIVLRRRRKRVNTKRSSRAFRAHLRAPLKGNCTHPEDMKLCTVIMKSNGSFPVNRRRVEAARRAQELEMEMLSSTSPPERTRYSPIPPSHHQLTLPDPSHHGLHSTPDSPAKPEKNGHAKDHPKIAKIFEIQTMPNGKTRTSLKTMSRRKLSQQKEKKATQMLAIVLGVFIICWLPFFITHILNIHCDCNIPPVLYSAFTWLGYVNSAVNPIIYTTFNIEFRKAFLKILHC
# Sequence of Gonadotropin-releasing hormone receptor (Homo sapiens) (P30968 whole entry, looked up): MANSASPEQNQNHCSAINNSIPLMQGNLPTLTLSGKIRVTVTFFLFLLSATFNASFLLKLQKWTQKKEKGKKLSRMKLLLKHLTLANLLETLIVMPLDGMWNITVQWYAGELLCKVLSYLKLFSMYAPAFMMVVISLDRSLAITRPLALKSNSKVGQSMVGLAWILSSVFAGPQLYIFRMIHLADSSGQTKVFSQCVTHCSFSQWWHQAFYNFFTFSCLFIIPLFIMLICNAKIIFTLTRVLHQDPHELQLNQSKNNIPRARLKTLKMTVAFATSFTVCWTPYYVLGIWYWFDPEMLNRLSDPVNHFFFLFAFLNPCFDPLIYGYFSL
# Sequence of Beta-2 adrenergic receptor (Homo sapiens) (P07550 whole entry, looked up): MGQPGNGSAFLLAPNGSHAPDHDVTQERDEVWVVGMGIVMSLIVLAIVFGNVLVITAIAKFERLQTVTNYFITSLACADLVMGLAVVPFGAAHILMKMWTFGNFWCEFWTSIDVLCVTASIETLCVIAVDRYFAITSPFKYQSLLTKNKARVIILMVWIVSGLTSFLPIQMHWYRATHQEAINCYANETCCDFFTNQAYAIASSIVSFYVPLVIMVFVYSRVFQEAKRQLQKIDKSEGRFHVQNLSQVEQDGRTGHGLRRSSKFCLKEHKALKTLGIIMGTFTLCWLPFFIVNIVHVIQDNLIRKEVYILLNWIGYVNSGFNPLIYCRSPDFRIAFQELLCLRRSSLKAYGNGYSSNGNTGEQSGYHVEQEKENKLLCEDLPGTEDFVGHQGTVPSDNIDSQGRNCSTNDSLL
# Sequence of Muscarinic acetylcholine receptor M1 (Homo sapiens) (P11229 whole entry, looked up): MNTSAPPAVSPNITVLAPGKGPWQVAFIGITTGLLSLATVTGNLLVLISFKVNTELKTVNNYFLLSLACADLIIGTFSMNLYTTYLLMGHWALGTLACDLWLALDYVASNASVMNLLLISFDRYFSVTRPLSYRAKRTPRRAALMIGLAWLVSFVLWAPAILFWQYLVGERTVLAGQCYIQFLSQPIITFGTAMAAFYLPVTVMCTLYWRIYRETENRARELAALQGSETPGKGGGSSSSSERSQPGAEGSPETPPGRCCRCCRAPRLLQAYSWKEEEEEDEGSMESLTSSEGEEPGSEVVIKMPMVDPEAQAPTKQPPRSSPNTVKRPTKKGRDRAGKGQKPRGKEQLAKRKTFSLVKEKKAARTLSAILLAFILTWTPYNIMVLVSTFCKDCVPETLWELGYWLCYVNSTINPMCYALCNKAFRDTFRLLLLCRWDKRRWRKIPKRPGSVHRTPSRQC
# Sequence of KiSS-1 receptor (Homo sapiens) (Q969F8 whole entry, looked up): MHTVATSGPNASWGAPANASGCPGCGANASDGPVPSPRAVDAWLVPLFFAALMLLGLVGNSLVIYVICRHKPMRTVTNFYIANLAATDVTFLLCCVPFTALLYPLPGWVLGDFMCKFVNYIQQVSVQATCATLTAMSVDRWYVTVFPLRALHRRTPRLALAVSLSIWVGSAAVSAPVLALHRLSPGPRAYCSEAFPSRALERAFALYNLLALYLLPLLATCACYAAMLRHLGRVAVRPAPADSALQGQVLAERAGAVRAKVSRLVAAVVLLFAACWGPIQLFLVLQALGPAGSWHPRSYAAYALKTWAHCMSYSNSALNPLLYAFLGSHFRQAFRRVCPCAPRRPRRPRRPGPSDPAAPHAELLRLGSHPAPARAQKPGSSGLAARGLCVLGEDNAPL
# Sequence of 5-hydroxytryptamine receptor 2A (Homo sapiens) (P28223 whole entry, looked up): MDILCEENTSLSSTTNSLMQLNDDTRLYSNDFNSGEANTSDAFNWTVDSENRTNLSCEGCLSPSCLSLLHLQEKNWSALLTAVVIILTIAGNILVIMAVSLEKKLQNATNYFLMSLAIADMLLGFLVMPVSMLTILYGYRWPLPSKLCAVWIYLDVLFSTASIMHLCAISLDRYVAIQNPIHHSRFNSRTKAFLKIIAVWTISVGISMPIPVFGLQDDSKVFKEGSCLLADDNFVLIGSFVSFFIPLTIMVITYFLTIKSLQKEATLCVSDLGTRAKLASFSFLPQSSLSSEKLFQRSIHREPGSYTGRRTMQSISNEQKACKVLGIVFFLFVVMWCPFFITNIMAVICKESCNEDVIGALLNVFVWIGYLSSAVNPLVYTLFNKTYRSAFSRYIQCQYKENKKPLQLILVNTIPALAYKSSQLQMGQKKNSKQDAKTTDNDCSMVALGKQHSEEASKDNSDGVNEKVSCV
SMILES,Potency [1],Potency [2],Potency [3],outcome [4],outcome [5],Potency [6],Potency [7],Potency [8],Potency [9],Potency [10],Potency [11],Potency [12],Potency [13],Potency [14],Potency [15],Potency [16],Potency [17],Potency [18],Potency [19],Potency [20]
C=CCNc1nc(NCC=C)nc(N2CCN(C(c3ccc(F)cc3)c3ccc(F)cc3)CC2)n1,4.22 µM (active),inactive,inactive,inactive,inactive,inactive,inactive,inactive,inactive,inactive,5.16 µM (active),2.68 µM (active),inactive,inactive,inactive,inactive,11.9 µM (active),inactive,inactive,–
C/C=C(\C)C(=O)OCCc1ccccc1,inactive,inactive,inactive,inactive,inactive,inactive,inactive,inactive,inactive,inactive,inactive,inactive,inactive,inactive,inactive,inactive,inactive,inactive,inactive,–
Oc1ccc(Oc2ccccc2)cc1,inactive,inactive,inactive,inactive,inactive,inactive,inactive,inactive,inactive,inactive,inactive,inactive,inactive,inactive,inactive,–,inactive,inactive,inactive,–
CCN1CCN(c2cc3c(cc2F)c(=O)c(C(=O)O)cn3C2CC2)CC1,inactive,inactive,inactive,inactive,inactive,inactive,inactive,inactive,inactive,inactive,–,–,–,–,–,–,–,inactive,inactive,inactive
C[C@H](CCC(=O)NCC(=O)O)[C@H]1CC[C@H]2[C@@H]3[C@H](O)C[C@@H]4C[C@H](O)CC[C@]4(C)[C@H]3C[C@H](O)[C@]12C,inactive,inactive,inactive,inactive,inactive,inactive,inactive,inactive,inactive,inactive,inactive,inactive,inactive,inactive,inactive,inactive,inactive,–,inactive,–
CCO[Si](OCC)(OCC)OCC,inactive,inactive,inactive,inactive,inactive,inactive,inactive,inactive,inactive,inactive,inactive,inactive,inactive,inactive,inactive,inactive,inactive,inactive,inactive,–
COc1cc(N)c(Cl)cc1C(=O)NC1CCN(CCCOc2ccc(F)cc2)CC1OC (stereo unspecified),inactive,inactive,inactive,inactive,inactive,inactive,inactive,inactive,inactive,inactive,–,–,–,–,–,inactive,23.7 µM (active),inactive,11.9 µM (active),inactive
